Results on 40 molecules are retold here after PubChem BioAssay (NCATS).

Records with an inconclusive call do not appear. Where a call stands in place of a potency, no number is given. The source made the active and inactive calls. Calls come from the whole dose curve; as a rule, active = well fitted inhibition curve with a large enough effect; inconclusive = small, poorly fitted or top-dose-only effect, or effect the other way; inactive = no such curve, though single readings can be large or run the other way.
Potency is the fitted concentration of half-maximal effect.

The nature of this test: Quantitative high throughput screen for delayed death inhibitors of the malarial parasite plastid, 96 hour incubation (AID 488745). Note: nearly all actives have a fitted effect of over 70% in size. To be noted: Plasmodium falciparum growth; series mostly up to 28.7 µM. From the text:
NIH Molecular Libraries Probe Production Network [MLPCN]
NIH Chemical Genomics Center [NCGC]
Assay Provider: David Fidock and Eric Ekland, Columbia University
The goal of this screen is to discover new antimalarial compounds that act by inhibiting the development of the apicoplast in the malarial parasite Plasmodium falciparum. The biochemical processes that make this organelle essential for erythrocytic stage parasites are not well understood. However, antibiotics such as azithromycin and tetracycline, which target the apicoplast translational machinery, have a potent antimalarial effect.
We have developed a cell-based assay that measures parasite growth based on the expression of an integrated copy of a firefly luciferase reporter. To detect small molecules that cause this 'delayed death' phenotype, erythrocytes infected with the luciferase-expressing parasites were incubated with compounds for either one or two generations, corresponding to 48 and 96 hours, respectively. Compounds that inhibit parasite growth in the second generation, but not the first, should be enriched in antimalarials that target the apicoplast. Growth inhibition is detected by a decrease in luciferase activity
Four microliters of culture medium (RPMI 1640 with 0.5% w/v Albumax (GIBCO), 24 mM sodium bicarbonate and 10 ug/mL gentamycin) were dispensed by a Multi-drop Combi into white solid 1536-well plates (Grenier) and 23 nL compound was added by a pin tool. Four microliters of infected erythrocytes (2% hematocrit, 0.1% parasitemia final concentration) in culture medium were dispensed and the plates incubated for 96 hours at 37 C in 5% CO2. Two microliters of luciferase detection reagent was added and luminescence was detected by a ViewLux (PerkinElmer) reader
As to `CC(C)(C)NCC(O)COc1cccc2[nH]c(=O)[nH]c12` (stereo not given), the Potency entry was “inactive”. For `Cn1c(=O)c2[nH]c(-c3ccc(S(=O)(=O)O)cc3)nc2n(C)c1=O`, the Potency entry is “inactive”. Turning to `COC(=O)C(N)Cc1ccc(Cl)cc1` (stereo not given), the Potency result is “inactive”.

As to `O=c1cc(-c2ccccc2)[nH]c2nc(Cl)ccc12`, the Potency entry is “inactive”.

Take `Oc1cc2c(cc1O)C(c1ccccc1)CNCC2` (stereo not given): the Potency result was “inactive”. Next, `OC[C@H]1O[C@@H](n2cnc3cncnc32)[C@H](O)[C@@H]1O`: 3.29 µM (active); `O=C(c1ccc2c(c1)OCCO2)N1CCCCC1`: “inactive”. As for `O=c1onc2cnc3ccccc3n12`, the Potency result is “inactive”. As to `COC(=O)[C@H](NC(=O)c1cc(-c2ccccc2)nc2ccccc12)c1ccccc1`, the Potency entry is “inactive”. As for `CC1CCN=C(N)S1` (stereo not given), the entry is “inactive”; as for `COc1ccc(CCN(C)CCc2ccc(OC)c(OC)c2)cc1OC`, “inactive”; as for `CC1CNCCN1S(=O)(=O)c1cccc2cnccc12` (stereo not given), “inactive”. Next, `CCCCCCC/C=C\CCCCCCCCC(=O)O`: “inactive”; `CCCCCCCCCCCCCCCCCCOC[C@H](COP(=O)([O-])OCC[N+](C)(C)C)OC`: “inactive”. As for `c1ccc(C2CN3CCSC3=N2)cc1` (stereo not given), the entry is “inactive”; as for `COc1cc(C(O)C(=O)O)ccc1O` (stereo not given), “inactive”.

For `CCCCCCN(CCCCCC)C(=O)Cc1c(-c2ccc(F)cc2)[nH]c2ccccc12`, the Potency was 3.7 µM (active).

In the case of `Nn1nnc2ccccc21`, the Potency entry is “inactive”. Take `COc1ccccc1N1CCN(CCN(C(=O)c2ccc(F)cc2)c2ccccn2)CC1`: the Potency entry is “inactive”. Next, `CCOC(=O)C12CC1/C(=N/O)c1ccccc1O2` (stereo not given): “inactive”; `NCCCCN=C(N)N`: “inactive”. As for `NCCCCN`, the entry is “inactive”; as for `O=c1onc2n1-c1cc(Br)ccc1OC2`, “inactive”; as for `Nc1ccc2c3c(cccc13)C(=O)NC2=O`, “inactive”. As for `O[Si](CCCN1CCCCC1)(c1ccc(F)cc1)C1CCCCC1` (stereo not given), the figure is 0.117 µM (active); as for `COc1cc(C(O)CO)ccc1O` (stereo not given), “inactive”; as for `CCCCCCCCCCCCCCC[C@H](O)[C@H](N)CO`, “inactive”.

Consider `O=c1[nH]c2cc(Cl)ccc2c(O)c1-c1ccc(Oc2ccccc2)cc1`, for which the Potency entry is “inactive”. `O=C(O)Cc1ccc(O)c(O)c1`: the Potency result was “inactive”.

Turning to `CC(N)=O`, the Potency entry is “inactive”. On to `O=C(O)C1=CCCNC1`, for which the Potency result was “inactive”. As for `c1ccc2nc(C3=NCCN3)ccc2c1`, the entry is “inactive”; as for `N=S(=O)(O)Cc1noc2ccccc12`, “inactive”. As for `NC(Cc1cccc(-c2ccccc2CP(=O)(O)O)c1)C(=O)O` (stereo not given), the Potency result is “inactive”. Regarding `CC[C@H](NC(=O)c1c(C)c(-c2ccccc2)nc2ccccc12)c1ccccc1`, the Potency is 3.7 µM (active). Turning to `NC/C=C\C(=O)O`, the Potency result is “inactive”. `CC(C)C[C@H](NC(=O)[C@H](O)[C@H](N)Cc1ccccc1)C(=O)O`: the Potency result was “inactive”. As for `CC(=O)O[C@H]1CC2(C)[C@@H](C[C@@H](O)[C@H]3[C@@]4(C)CC[C@@H](O)[C@@H](C)[C@@H]4CC[C@@]32C)C1=C(CCC=C(C)C)C(=O)O` (stereo not given in full), the entry is “inactive”; as for `O=c1oc(Cl)c(Cl)c2ccccc12`, “inactive”; as for `NC(=O)c1cc[n+](CC2=C(C(=O)O)N3C(=O)[C@@H](NC(=O)[C@@H](c4ccccc4)S(=O)(=O)[O-])[C@H]3SC2)cc1`, “inactive”.
